From PubChem
In the library only some 17% were active in any assay of this set; here they are far more common.
TDP1 cell noCPT = qHTS for Inhibitors of human tyrosyl-DNA phosphodiesterase 1 (TDP1): qHTS in cells in absence of CPT; Potency, µM (titrated, usually from 46.2 µM), for the others: top-dose activity change, negative = growth inhibition, usual class: inhibitors; DT40 Tdp1-/- hTDP1 cells, no CPT, ATP luminescence, 48 h; 420,000 compounds, 15% hits; further: on the % scale 0 is the no-effect control and ±100 the full control effect; nearly all actives have a fitted effect of over 55% in size
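Seeded 400 DT40-hTDP1 cells/well (vehicle DMSO, no 20 nM CPT); pinned compounds; ≥48 hr at 37 °C; CellTiter-Glo luminescence as viability measure.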
HepG2 tox = HepG2 cytotoxicity, counter-screen for TGF-b inhibitors; HepG2 CAGA-GFP viability, ATP luminescence, 18 h; Potency, µM (series often up to 46.1 µM), for the others: top-dose activity change, negative = cytotoxicity, usual class: cytotoxic; 410,000 compounds, 0.76% hits; AID 588856
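CellTiter-Glo luminescence gave cytotoxicity after 18 hours at 37 degrees C. The cells were HepG2 CAGA-GFP in 1% FBS DMEM, stimulated with 500 pg/mL TGF-beta after compound addition. %Activity was normalised to no-cell wells (complete cell-killing) and DMSO (no toxicity), and curves were fitted and classified.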
TGFb SMAD3 inh = TGF-b pathway inhibition | 410,000 compounds, 1.2% hits | HepG2 CAGA-GFP TGF-b/SMAD3 reporter, GFP fluorescence, 18 h; TGF-beta stimulated, 500 pg/mL final | Potency, µM (doses to about 46.1 µM), for inactives: at the highest dose activity, negative = inhibition, most hits filed as inhibitors; further: on the % scale 0 is the no-effect control and ±100 the full control effect; nearly all actives have a fitted effect of over 65% in size
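HEPG2 CAGA-GFP cells (1000/well, DMEM with 1% FBS) were pre-incubated 2 h at 37 degrees C, given compound by pin tool, then stimulated with TGF-beta at 500 pg/mL final for 18 h before per-cell GFP fluorescence imaging.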
ATXN viability = cell viability loss in ATXN counter-screen; 400,000 compounds, 0.49% hits; S2 cells (HEK-293 line with an ATXN2-luciferase reporter) viability, CellTiter-Fluor protease fluorescence, 24 h; AID 651635; Potency, µM (top dose mostly 56.7 µM), usual class: cytotoxic; further: nearly all actives have a fitted effect of over 40% in size
ATXN2 expr inh = reduces ATXN2 reporter expression in HEK-293 cells; HEK-293 ATXN2-luciferase reporter, luminescence, 24 h; Potency, µM (top dose mostly 57 µM), inactives show at the highest dose activity change, negative = inhibition, hits mostly inhibitors; 360,000 compounds, 0.72% hits; further: on the % scale 0 is the no-effect control and ±100 the full control effect; nearly all actives have a fitted effect of over 55% in size
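qHTS (up to 57 uM final) was run with 24 h compound exposure of reporter cells at 37 °C. Each well was multiplexed: SteadyGlo luminescence measured ATXN2-luciferase expression after a fluorogenic Gly-Phe-AFC viability readout (25 uM final).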
TDP1 cell CPT = DT40-hTDP1 cell growth loss with CPT; 420,000 compounds, 12% hits; AID 686979; Potency, µM (series often up to 46.2 µM), without a hit: at the highest dose activity change, negative = growth inhibition, actives largely listed as inhibitors; chicken DT40 Tdp1-/-;hTDP1 cells + 20 nM CPT, ATP luminescence, 48 h; further: on the % scale 0 is the no-effect control and ±100 the full control effect; nearly all actives have a fitted effect of over 55% in size
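Chicken DT40 Tdp1-/- cells stably complemented with human TDP1 were seeded at 400 cells/well in medium containing 20 nM camptothecin, exposed to pin-transferred compounds, and grown at 37 °C for at least 48 hr. Viability was read as ATP luminescence.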
Numbers without * were called inactive; i = inactive; ? = inconclusive; . = no result shown; [ ] = dose if it differs, or a comment. The call rests on the fitted dose curve; in most records, active means well fitted curve in the direction sought with a large enough effect; inconclusive means small, poorly fitted or top-dose-only effect, or another doubt; inactive means no such curve, though single readings can be large; an effect the other way counts as inactive or inconclusive. Potency means the concentration at half of the fitted maximal effect.

SMILES	TDP1 cell noCPT	HepG2 tox	TGFb SMAD3 inh	ATXN viability	ATXN2 expr inh	TDP1 cell CPT
CCOC(=O)C1CCN(C(=O)c2ccc(NC(=O)c3nsc4ccccc34)cc2)CC1	?	-44%	0%	.	.	21µM*
CCOC(=O)c1c(CC(C)C)csc1NC(=O)COC(=O)c1ccc(O)cc1	18µM*	-10%	0%	i	-27%	23µM*
Cc1c(C(=O)N(C)C)sc2c1c(=O)n(-c1ccc(Cl)c(Cl)c1)c(=O)n2CC(=O)Nc1ccc(Br)cc1F	.	4%	-10%	.	.	.
COc1cc(/C=c2\sc3n(c2=O)C(c2ccccc2)C(c2ccccc2)=NN=3)ccc1O (centres undefined)	15µM*	-1%	34%	i	13%	?
CC(C)(C)CN1C(=O)C(=O)NC[C@@H]1CCCCN	9%	16%	11%	i	4%	-2%
COC(=O)CSc1ncnc2c1sc1nc(N3CCOCC3)c3c(c12)CCCC3	-5%	9%	2%	i	-4%	-5%
C[C@@H]1CCCCO[C@H](CN(C)C)[C@H](C)CN([C@@H](C)CO)C(=O)c2cc(NC(=O)Nc3ccc(C(F)(F)F)cc3)ccc2O1	1%	-51%	6%	i	-28%	?
O=C(CN1C(=O)NC(CCc2ccccc2)C1=O)Nc1ccc(F)c(F)c1F (centres undefined)	?	-27%	-18%	i	-9%	26µM*
Cc1oc2cc(OC(=O)c3ccco3)ccc2c(=O)c1-c1nc2ccccc2n1C	-1%	2%	5%	i	-1%	-16%
CCc1ccc(C2=NN(C(C)=O)C(c3ccco3)C2)cc1 (centres undefined)	16µM*	2%	-7%	i	.	?
Cc1c(C(=O)N(Cc2ccccc2F)C2CCS(=O)(=O)C2)oc2ccccc12 (centres undefined)	?	-26%	?	.	.	?
CCOC(=O)[C@]12CCC=C1N(CCC1=CCCCC1)C(=O)[C@H](CC(=O)N1CCN(C(=O)c3ccco3)CC1)C2	?	.	.	i	10%	?
CCCn1c2ccccc2c2cnn(CC(=O)NCCOC)c(=O)c21	-15%	4%	-17%	i	5%	-19%
O=C(Cn1ncc2c1-c1ccccc1OC2)N1CCN(c2ccccc2)CC1	16µM*	-6%	-5%	i	-6%	-30%
Cc1ccc(CN2CCOc3ccc(CN4CCC(O)(c5cccnc5)CC4)cc3C2)cc1C	18µM*	.	.	i	.	-4%[9.04 µM]
O=C(c1cccc(F)c1)N1CCC2(CC1)CN(c1ccccc1)C2	16µM*	.	.	.	.	7.3µM*
NS(=O)(=O)c1ccc(Nc2nc(-c3ccc(F)cc3)cs2)cc1	21µM*	14%	?	i	?	18µM*
CCCN1CCN(C(=O)CN2C(=O)COc3ccc(S(=O)(=O)N(CC)CC)cc32)CC1	16%	-1%	-2%	i	2%	-15%
O=C(CN1CCOCC1)N(c1ccccc1)c1ccc2ccccc2c1	?	-1%	37%	?	0%	-19%
Cc1oc(=O)oc1COC(=O)[C@@H]1N2C(=O)[C@@H](NC(=O)[C@H](N)c3ccccc3)[C@H]2SC1(C)C	.	.	.	i	3%	.
Cc1noc(C)c1C(=O)Nc1nc(-c2ccc([N+](=O)[O-])cc2)cs1	?	-3%	?	?	-13%	?
Cc1ccc2c(C)c(C(=O)N(Cc3ccc(F)cc3)C3CCS(=O)(=O)C3)oc2c1 (centres undefined)	?	-16%	0%	i	0%	?
N#Cc1c(-c2ccc(Cl)cc2)ccn2nc(C3CCCCC3)nc12	-15%	-9%	-3%	i	25%	?
O=C(CCNS(=O)(=O)c1cccc2nsnc12)NCc1ccco1	-4%	5%	2%	i	-13%[11.3 µM]	20%
Cc1cc(C)c(NC(=O)CCN2CCCCC2)c(C)c1	1%	2%	5%	i	-6%	2%
SMILES	TDP1 cell noCPT	HepG2 tox	TGFb SMAD3 inh	ATXN viability	ATXN2 expr inh	TDP1 cell CPT
C/C(=C1/C=Nc2ccccc21)c1ccc(N(C)C)cc1	10µM*	-42%	?	.	.	7.9µM*
COc1c(Br)cc(Br)cc1/C=N/NC(=O)c1ccncc1	?	0%	6%	i	-6%	?
COc1ccccc1NC(=O)CS(=O)(=O)c1cn(CC(=O)N2CCCC2)c2ccccc12	-5%	-7%	6%	i	4%	1%
Cc1cc(OC(=O)c2ccccc2Br)cc(=O)n1C	?	0%	-7%	i	-7%	21µM*
CCOC(=O)c1cc2cc([N+](=O)[O-])ccc2oc1=O	1%	2%	-2%	i	3%	0%
COc1ccc(C(=O)NC(=S)Nc2ccc(CN3CCOCC3)cc2)cc1OC	21µM*	-21%	-4%	i	.	?
C/C(=N\NC(=O)c1ccccc1O)c1ccc(NC(=O)c2ccccc2)cc1	-12%	-1%	-9%	i	6%	?
O=C(COc1ccc(Cl)cc1)Nc1cnn(Cc2c(Cl)cccc2Cl)c1	-23%	-10%	9%	i	-11%	-16%
CCOc1ccc(N=c2scc(-c3ccccc3)n2CCO)cc1	23µM*	-25%	?	i	30%	16µM*
COCCOC(=O)N1CCCCC1c1cc(C(=O)Nc2cccc3c2CCCC3)no1 (centres undefined)	4.6µM*	-33%	?	i	-11%	3.7µM*
C=CCNc1nc(NCCNC(C)=O)c2sc(-c3ccccc3)cc2n1	?	-8%	12%	?	-15%	?
Nc1ncnc2c1ncn2[C@H]1CC[C@@H](CO)O1	2.9µM*	3%	4%	?	3%	1.6µM*
CCOCCCNC(=S)N1CCC(C(=O)c2ccc(C)cc2)CC1	?	-5%	-9%	i	-26%	18µM*
CCCOc1ccc(C(=O)Nc2cc(S(=O)(=O)N3CCOCC3)ccc2N2CCN(CC)CC2)cc1OC	-18%	9%	3%	i	1%	-4%
